{
  "source": "paper PMC7862700",
  "about": "“An all-to-all approach to the identification of sequence-specific readers for epigenetic DNA modifications on cytosine”",
  "experiment_in_all_cases": "DAPPL (digital affinity profiling via proximity ligation, sequencing); 10 mM Tris-HCl pH 7.5, 50 mM NaCl, 1 mM DTT, 4% glycerol, room temperature, 30 min; GST-TFs on glutathione beads, 16-mer random dsDNA library, 0.1% formaldehyde crosslink after washing; high values mean tight binding",
  "conditions_in_all_cases": "protein: recombinant; tags: N-terminal GST; dsDNA, one strand shown",
  "key": {"FLI1": {"molecular_target": "T1, FLI1 (Homo sapiens, UniProt Q01543 1-452)", "T1 sequence": "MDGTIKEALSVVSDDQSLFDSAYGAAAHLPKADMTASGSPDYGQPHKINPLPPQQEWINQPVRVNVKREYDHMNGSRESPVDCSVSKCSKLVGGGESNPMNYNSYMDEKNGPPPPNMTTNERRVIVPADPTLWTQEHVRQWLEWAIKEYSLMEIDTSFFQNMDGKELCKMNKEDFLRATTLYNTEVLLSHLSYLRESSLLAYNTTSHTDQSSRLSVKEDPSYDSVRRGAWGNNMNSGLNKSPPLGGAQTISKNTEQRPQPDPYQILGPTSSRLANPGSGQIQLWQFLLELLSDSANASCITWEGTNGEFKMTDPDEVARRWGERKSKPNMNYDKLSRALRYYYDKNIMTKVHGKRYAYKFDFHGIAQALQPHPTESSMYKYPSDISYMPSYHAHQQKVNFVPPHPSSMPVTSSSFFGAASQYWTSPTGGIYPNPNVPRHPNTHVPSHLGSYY", "method_in_brief": "(§1)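 A tag-only sample was pooled with DNA-barcoded human transcription factors that had been expressed in yeast as GST fusions and captured on glutathione beads. The pools were incubated for 30 min at room temperature with 200 nmole of a random double-stranded 16-mer DNA library in Tris/NaCl/DTT/glycerol buffer, then washed, crosslinked with 0.1% formaldehyde, proximity-ligated (BsaI/T4 ligase, 1 h, 37 °C), PCR-amplified and sequenced on an Illumina NextSeq500. Binding signal is each hexamer's read frequency for a factor divided by its frequency for the tag-only sample.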"}, "ELK1": {"molecular_target": "T2, ELK1 (Homo sapiens, UniProt P19419 1-428)", "T2 sequence": "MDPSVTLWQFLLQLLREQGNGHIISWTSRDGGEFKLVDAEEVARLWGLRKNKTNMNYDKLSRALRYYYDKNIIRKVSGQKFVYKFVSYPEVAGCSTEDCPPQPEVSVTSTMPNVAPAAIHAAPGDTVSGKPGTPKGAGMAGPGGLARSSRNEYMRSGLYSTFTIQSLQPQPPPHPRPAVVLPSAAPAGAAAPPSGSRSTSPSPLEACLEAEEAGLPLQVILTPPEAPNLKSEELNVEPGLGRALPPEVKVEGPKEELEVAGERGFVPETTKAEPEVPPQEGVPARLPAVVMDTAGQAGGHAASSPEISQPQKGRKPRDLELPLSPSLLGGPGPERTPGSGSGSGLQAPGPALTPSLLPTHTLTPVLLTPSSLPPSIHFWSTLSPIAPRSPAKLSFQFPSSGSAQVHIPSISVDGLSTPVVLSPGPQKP", "method_in_brief": "as §1"}, "GABPA": {"molecular_target": "T3, GABPA (Homo sapiens, UniProt Q06546 1-454)", "T3 sequence": "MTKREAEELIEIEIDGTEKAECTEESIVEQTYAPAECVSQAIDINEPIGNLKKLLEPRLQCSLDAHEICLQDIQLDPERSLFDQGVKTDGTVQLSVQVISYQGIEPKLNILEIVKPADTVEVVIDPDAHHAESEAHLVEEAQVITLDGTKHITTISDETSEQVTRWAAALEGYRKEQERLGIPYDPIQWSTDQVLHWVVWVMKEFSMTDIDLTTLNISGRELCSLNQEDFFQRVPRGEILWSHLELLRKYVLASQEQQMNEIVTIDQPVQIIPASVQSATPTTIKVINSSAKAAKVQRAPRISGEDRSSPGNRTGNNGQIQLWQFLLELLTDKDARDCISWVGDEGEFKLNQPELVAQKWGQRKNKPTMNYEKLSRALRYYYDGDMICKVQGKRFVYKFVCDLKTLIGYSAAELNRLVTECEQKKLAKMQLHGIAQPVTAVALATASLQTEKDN", "method_in_brief": "as §1"}, "ERG": {"molecular_target": "T4, ERG (Homo sapiens, UniProt P11308 1-479)", "T4 sequence": "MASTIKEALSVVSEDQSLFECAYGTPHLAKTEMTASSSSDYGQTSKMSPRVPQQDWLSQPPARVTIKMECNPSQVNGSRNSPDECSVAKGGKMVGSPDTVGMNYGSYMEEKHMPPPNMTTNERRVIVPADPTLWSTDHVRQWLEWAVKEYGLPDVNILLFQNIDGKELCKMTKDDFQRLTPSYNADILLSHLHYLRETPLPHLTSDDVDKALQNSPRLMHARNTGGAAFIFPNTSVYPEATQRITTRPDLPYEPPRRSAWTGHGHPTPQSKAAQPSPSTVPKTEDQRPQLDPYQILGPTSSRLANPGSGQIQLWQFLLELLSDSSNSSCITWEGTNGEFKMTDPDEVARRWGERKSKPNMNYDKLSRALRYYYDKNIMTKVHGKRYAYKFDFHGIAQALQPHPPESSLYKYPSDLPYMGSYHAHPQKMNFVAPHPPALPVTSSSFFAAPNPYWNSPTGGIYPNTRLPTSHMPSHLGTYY", "method_in_brief": "as §1"}, "ELF1": {"molecular_target": "ELF1 (Homo sapiens, UniProt P32519 1-619)", "sequence (P32519 whole entry)": "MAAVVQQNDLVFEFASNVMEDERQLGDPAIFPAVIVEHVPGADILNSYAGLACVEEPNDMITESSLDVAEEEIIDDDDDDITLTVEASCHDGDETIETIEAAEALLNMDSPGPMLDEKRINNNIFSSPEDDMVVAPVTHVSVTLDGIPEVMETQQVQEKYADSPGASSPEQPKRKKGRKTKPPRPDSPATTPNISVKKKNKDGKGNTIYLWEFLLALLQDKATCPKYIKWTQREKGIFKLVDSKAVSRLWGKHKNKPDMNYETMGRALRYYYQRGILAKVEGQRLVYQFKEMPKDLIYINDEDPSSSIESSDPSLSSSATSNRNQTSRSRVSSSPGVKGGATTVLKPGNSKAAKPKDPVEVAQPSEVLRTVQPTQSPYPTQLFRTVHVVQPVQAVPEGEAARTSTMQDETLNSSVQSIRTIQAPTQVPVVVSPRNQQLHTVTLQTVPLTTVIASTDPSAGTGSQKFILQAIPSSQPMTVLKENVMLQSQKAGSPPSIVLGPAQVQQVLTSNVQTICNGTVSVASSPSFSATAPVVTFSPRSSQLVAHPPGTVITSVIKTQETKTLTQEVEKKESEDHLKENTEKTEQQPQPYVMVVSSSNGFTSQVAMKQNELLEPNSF", "method_in_brief": "as §1"}, "EHF": {"molecular_target": "T5, EHF (Homo sapiens, UniProt Q9NZC4 1-300)", "T5 sequence": "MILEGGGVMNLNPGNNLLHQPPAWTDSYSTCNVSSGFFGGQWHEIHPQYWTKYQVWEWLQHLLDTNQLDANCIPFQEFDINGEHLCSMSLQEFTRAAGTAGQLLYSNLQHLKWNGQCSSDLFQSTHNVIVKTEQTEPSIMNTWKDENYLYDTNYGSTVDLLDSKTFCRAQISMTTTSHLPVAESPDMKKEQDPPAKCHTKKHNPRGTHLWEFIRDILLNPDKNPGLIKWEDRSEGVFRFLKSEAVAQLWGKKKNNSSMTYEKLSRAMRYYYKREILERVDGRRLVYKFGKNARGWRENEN", "method_in_brief": "as §1"}, "SPI1": {"molecular_target": "SPI1 (Homo sapiens, UniProt P17947 1-270)", "method_in_brief": "as §1"}, "SPIB": {"molecular_target": "SPIB (Homo sapiens, UniProt Q01892 1-262)", "sequence (Q01892 whole entry)": "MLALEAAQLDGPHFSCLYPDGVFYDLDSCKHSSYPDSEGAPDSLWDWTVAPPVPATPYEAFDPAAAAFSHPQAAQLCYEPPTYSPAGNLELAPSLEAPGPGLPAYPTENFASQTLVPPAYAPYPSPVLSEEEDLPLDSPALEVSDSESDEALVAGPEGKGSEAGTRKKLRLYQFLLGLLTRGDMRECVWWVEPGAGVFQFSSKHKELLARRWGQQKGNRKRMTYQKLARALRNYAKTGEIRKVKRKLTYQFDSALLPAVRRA", "method_in_brief": "as §1"}, "ELK3": {"molecular_target": "T6, ELK3 (Homo sapiens, UniProt P41970 1-407)", "T6 sequence": "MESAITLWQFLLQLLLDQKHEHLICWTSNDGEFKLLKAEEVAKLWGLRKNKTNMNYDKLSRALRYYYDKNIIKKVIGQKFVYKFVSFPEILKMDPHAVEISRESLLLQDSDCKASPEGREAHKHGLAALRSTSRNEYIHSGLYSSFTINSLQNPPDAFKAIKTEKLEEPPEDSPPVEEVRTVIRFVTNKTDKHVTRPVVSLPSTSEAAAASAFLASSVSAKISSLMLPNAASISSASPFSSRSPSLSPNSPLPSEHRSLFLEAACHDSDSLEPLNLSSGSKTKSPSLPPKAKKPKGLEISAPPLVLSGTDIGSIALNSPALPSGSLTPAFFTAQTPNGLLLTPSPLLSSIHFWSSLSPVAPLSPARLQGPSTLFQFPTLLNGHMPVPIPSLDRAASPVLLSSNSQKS", "method_in_brief": "as §1"}},
  "data": [
    {"sequence": "ACTGCG", "values": [
      {"measurement": "binding signal", "setting": "FLI1", "value": "1.24 fold enrichment (6-mer frequency, TF over GST control)"},
      {"measurement": "binding signal", "setting": "ELK1", "value": "1.32 fold enrichment (6-mer frequency, TF over GST control)"},
      {"measurement": "binding signal", "setting": "GABPA", "value": "1.26 fold enrichment (6-mer frequency, TF over GST control)"},
      {"measurement": "binding signal", "setting": "ERG", "value": "1.26 fold enrichment (6-mer frequency, TF over GST control)"},
      {"measurement": "binding signal", "setting": "ELF1", "value": "1.35 fold enrichment (6-mer frequency, TF over GST control)"},
      {"measurement": "binding signal", "setting": "EHF", "value": "1.37 fold enrichment (6-mer frequency, TF over GST control)"},
      {"measurement": "binding signal", "setting": "SPI1", "value": "1.33 fold enrichment (6-mer frequency, TF over GST control)"},
      {"measurement": "binding signal", "setting": "SPIB", "value": "1.3 fold enrichment (6-mer frequency, TF over GST control)"},
      {"measurement": "binding signal", "setting": "ELK3", "value": "1.25 fold enrichment (6-mer frequency, TF over GST control)"}
    ]}
  ]
}
